This passage reports outcome and AC50 results from PubChem BioAssay (EPA / NIEHS).

Holding throughout (settings): mRNA level, 48 h; actives raise or lower the signal
Read-out in test [1]: Bcl-2 (BAD) gene, BAD (gene 572)
Nature of the test: LTEA_HepaRG_BAD: Life Technologies and Expression Analysis (LTEA) Assay for Bcl-2 (BAD) gene using HepaRG (AID 2283469). The procedure, abridged: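 Differentiated human HepaRG cells in serum-free induction medium were exposed in duplicate for 48 h to eight concentrations (top 100 uM, half-log steps, 0.5% DMSO). BAD mRNA was quantified by qRT-PCR normalised to ACTB, GAPDH and POLR2A, with bidirectional fitting versus DMSO.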

Read-out in test [2]: Bcl-2 (BAX) gene, BAX (gene 581)
Kind of test: LTEA_HepaRG_BAX: Life Technologies and Expression Analysis (LTEA) Assay for Bcl-2 (BAX) gene using HepaRG (AID 2283470). The procedure, abridged:
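Differentiated HepaRG cells exposed 48 h in serum-free induction medium, eight half-log concentrations from 100 uM, in duplicate, 0.5% DMSO vehicle. BAX mRNA by TaqMan qRT-PCR, normalised to ACTB, GAPDH and POLR2A.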

Read-out in test [3]: Alpha-fetoprotein (AFP) gene, AFP (gene 174)
Kind of test: LTEA_HepaRG_AFP: Life Technologies and Expression Analysis (LTEA) Assay for Alpha-fetoprotein (AFP) gene using HepaRG (AID 2283472). The procedure, abridged: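 Differentiated human HepaRG cells exposed 48 h in serum-free induction medium, 8-point half-log series from 100 uM in 0.5% DMSO, duplicate. AFP mRNA by qRT-PCR, normalized to ACTB, GAPDH, POLR2A; bidirectional fit vs DMSO.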

Read-out in test [4]: BCL2L11 (gene 10018)
Kind of test: LTEA_HepaRG_BCL2L11: Life Technologies and Expression Analysis (LTEA) Assay for Bcl-2 (BCL2L11) gene using HepaRG (AID 2283473). A digest of the protocol: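 BCL2L11 transcript levels are measured by Fluidigm qRT-PCR, normalized to three housekeeping genes. HepaRG cultures were plated 48 h, then treated 48 h with test chemical (top 100 uM, half-log, 0.5% DMSO vehicle); curves were fitted bidirectionally against DMSO.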

Read-out in test [5]: Apolipoprotein A-V (APOA5) gene, APOA5 (gene 116519)
Nature of the test: LTEA_HepaRG_APOA5: Life Technologies and Expression Analysis (LTEA) Assay for Apolipoprotein A-V (APOA5) gene using HepaRG (AID 2283474). The procedure, abridged: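 APOA5 transcript levels were quantified by qRT-PCR, normalized to three housekeeping genes, after 48 h chemical treatment of HepaRG cells (8 points, 100 uM maximum, half-log steps, 0.5% DMSO). Curves fitted in both directions against vehicle.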

Read-out in test [6]: Apoptosis regulator Bcl-2 (Homo sapiens) (UniProt P10415)
Kind of test: LTEA_HepaRG_BCL2: Life Technologies and Expression Analysis (LTEA) Assay for Bcl-2 gene using HepaRG (AID 2283475). The procedure, abridged:
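Differentiated human HepaRG cells in serum-free induction medium exposed 48 h, in duplicate, to 8-point half-log series from 100 uM in 0.5% DMSO. BCL2 mRNA by qRT-PCR (TaqMan/Fluidigm), normalized to ACTB, GAPDH, POLR2A; bidirectional fit against DMSO.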

Read-out in test [7]: Bcl-2 (BID) gene, BID (gene 637)
Nature of the test: LTEA_HepaRG_BID: Life Technologies and Expression Analysis (LTEA) Assay for Bcl-2 (BID) gene using HepaRG (AID 2283476). A digest of the protocol: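 Gene expression by qRT-PCR in HepaRG cells after 48 h exposure, duplicate wells, eight half-log concentrations topping at 100 uM in 0.5% DMSO. Normalized to ACTB, GAPDH, POLR2A; bidirectional fitting relative to DMSO.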

Read-out in test [8]: Caspase-3 (Homo sapiens) (UniProt P42574)
Nature of the test: LTEA_HepaRG_CASP3: Life Technologies and Expression Analysis (LTEA) Assay for cysteine-aspartic acid protease (CASP3) using HepaRG (AID 2283477). A digest of the protocol: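 Expression of CASP3 was quantified by TaqMan qRT-PCR against three housekeeping genes (ACTB, GAPDH, POLR2A), bidirectionally versus 0.5% DMSO. HepaRG cultures received compounds in duplicate, top 100 uM with half-log steps, for 48 h in serum-free induction medium.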

Read-out in test [9]: Cytochrome P450 (CYP24A1), CYP24A1 (gene 1591)
Nature of the test: LTEA_HepaRG_CYP24A1: Life Technologies and Expression Analysis (LTEA) Assay for Cytochrome P450 (CYP24A1) using HepaRG (AID 2283478). A digest of the protocol: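 mRNA of CYP24A1 quantified by TaqMan qRT-PCR (ACTB/GAPDH/POLR2A normalization) after 48 h chemical exposure of HepaRG cells, top concentration 100 uM, half-log steps, 0.5% DMSO vehicle, duplicates. Curves fitted bidirectionally against DMSO baseline.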

Read-out in test [10]: Cytochrome P450 (CYP1A2), CYP1A2 (gene 1544)
Nature of the test: LTEA_HepaRG_CYP1A2: Life Technologies and Expression Analysis (LTEA) Assay for Cytochrome P450 (CYP1A2) using HepaRG (AID 2283479). A digest of the protocol: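 CYP1A2 transcript measured by TaqMan qRT-PCR against three housekeeping genes after 48-hour chemical exposure of HepaRG cells. Eight-point half-log series topping at 100 uM in 0.5% DMSO, duplicates; gain or loss fitted relative to vehicle.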

Read-out in test [11]: cysteine-aspartic acid protease (CASP8), CASP8 (gene 841)
Nature of the test: LTEA_HepaRG_CASP8: Life Technologies and Expression Analysis (LTEA) Assay for cysteine-aspartic acid protease (CASP8) using HepaRG (AID 2283480). A digest of the protocol: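 Differentiated human HepaRG cells, plated 48 h then switched to serum-free induction medium, were exposed in duplicate for 48 h to 8 half-log concentrations up to 100 uM in 0.5% DMSO. CASP8 mRNA was quantified by qRT-PCR, normalized to ACTB/GAPDH/POLR2A.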

Read-out in test [12]: Cytochrome P450 (CYP2B6), CYP2B6 (gene 1555)
Kind of test: LTEA_HepaRG_CYP2B6: Life Technologies and Expression Analysis (LTEA) Assay for Cytochrome P450 (CYP2B6) using HepaRG (AID 2283481). The procedure, abridged: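 CYP2B6 transcript level quantified by qRT-PCR against three housekeeping genes, fitted bidirectionally relative to DMSO. HepaRG cultures received chemicals for 48 h, 8-point half-log series from 100 uM in 0.5% DMSO, duplicate wells, serum-free induction medium.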

Read-out in test [13]: Cytochrome P450 2C19 (Homo sapiens) (UniProt P33261)
Kind of test: LTEA_HepaRG_CYP2C19: Life Technologies and Expression Analysis (LTEA) Assay for CYP2C19 using HepaRG (AID 2283482). A digest of the protocol: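 CYP2C19 transcript levels by qRT-PCR, normalized to three housekeeping genes, in HepaRG cells after 48 h chemical exposure. Eight-point half-log series topping at 100 uM, 0.5% DMSO vehicle. Increases and decreases both fitted against DMSO.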

Read-out in test [14]: CYP2C8 (gene 1558)
Kind of test: LTEA_HepaRG_CYP2C8: Life Technologies and Expression Analysis (LTEA) Assay for CYP2C8 using HepaRG (AID 2283483). The procedure, abridged: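 Differentiated human HepaRG cells were exposed for 48 h in serum-free induction medium to eight half-log concentrations up to 100 uM in 0.5% DMSO, in duplicate. CYP2C8 mRNA was measured by TaqMan qRT-PCR, normalized to ACTB, GAPDH and POLR2A, and fitted bidirectionally against DMSO.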

Read-out in test [15]: CYP2C9 (gene 1559)
Nature of the test: LTEA_HepaRG_CYP2C9: Life Technologies and Expression Analysis (LTEA) Assay for CYP2C9 using HepaRG (AID 2283484). A digest of the protocol: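 Differentiated human HepaRG cells were exposed 48 h in serum-free induction medium to eight half-log concentrations up to 100 uM in 0.5% DMSO. CYP2C9 mRNA was measured by qRT-PCR, normalized to ACTB, GAPDH and POLR2A, and fitted bidirectionally against DMSO.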

Read-out in test [16]: CYP2E1 (gene 1571)
Nature of the test: LTEA_HepaRG_CYP2E1: Life Technologies and Expression Analysis (LTEA) Assay for CYP2E1 using HepaRG (AID 2283485). A digest of the protocol:
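HepaRG cells, plated 48 h, then exposed 48 h in serum-free induction medium to eight half-log concentrations from 100 uM in 0.5% DMSO, duplicate. CYP2E1 mRNA by qRT-PCR, normalized to ACTB/GAPDH/POLR2A; bidirectional fit versus DMSO.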

Read-out in test [17]: CYP4A11 (gene 1579)
Kind of test: LTEA_HepaRG_CYP4A11: Life Technologies and Expression Analysis (LTEA) Assay for CYP4A11 using HepaRG (AID 2283486). A digest of the protocol: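 Readout is CYP4A11 transcript level by qRT-PCR, normalized to three housekeeping genes and fitted bidirectionally against 0.5% DMSO. Human HepaRG cells were treated 48 h, in duplicate, with an 8-point half-log series topping at 100 uM.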

Read-out in test [18]: Cytochrome P450 3A4 (Homo sapiens) (UniProt P08684)
Kind of test: LTEA_HepaRG_CYP3A4: Life Technologies and Expression Analysis (LTEA) Assay for CYP3A4 using HepaRG (AID 2283487). A digest of the protocol: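 In a human hepatic line (HepaRG), duplicate wells were treated 48 h with up to 100 uM chemical in half-log dilutions. Endpoint: CYP3A4 mRNA induction or loss relative to 0.5% DMSO vehicle, by qRT-PCR.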

Structures are written as SMILES. Activity calls are given as the source filed them. The calls were made as follows: active = hit-call score of the fitted dose curve at least 0.9, where 1 is the maximum; inactive = score below 0.9.

Chain of Apoptosis regulator Bcl-2 (Homo sapiens) (P10415 whole entry, looked up): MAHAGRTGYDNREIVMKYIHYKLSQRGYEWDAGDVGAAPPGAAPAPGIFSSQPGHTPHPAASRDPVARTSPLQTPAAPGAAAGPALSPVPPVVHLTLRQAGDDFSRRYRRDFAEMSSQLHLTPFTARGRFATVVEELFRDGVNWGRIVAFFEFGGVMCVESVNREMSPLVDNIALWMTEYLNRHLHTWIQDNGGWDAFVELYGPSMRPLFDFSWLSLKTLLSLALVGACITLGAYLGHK
Chain of Caspase-3 (Homo sapiens) (P42574 whole entry, looked up): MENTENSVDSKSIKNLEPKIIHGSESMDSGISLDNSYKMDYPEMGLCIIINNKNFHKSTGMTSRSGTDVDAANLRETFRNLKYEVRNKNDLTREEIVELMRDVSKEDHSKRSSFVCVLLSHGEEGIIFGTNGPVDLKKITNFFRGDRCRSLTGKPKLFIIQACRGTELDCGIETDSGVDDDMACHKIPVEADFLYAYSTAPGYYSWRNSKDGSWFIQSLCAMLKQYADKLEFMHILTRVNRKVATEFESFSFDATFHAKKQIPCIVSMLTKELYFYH
Chain of Cytochrome P450 2C19 (Homo sapiens) (P33261 whole entry, looked up): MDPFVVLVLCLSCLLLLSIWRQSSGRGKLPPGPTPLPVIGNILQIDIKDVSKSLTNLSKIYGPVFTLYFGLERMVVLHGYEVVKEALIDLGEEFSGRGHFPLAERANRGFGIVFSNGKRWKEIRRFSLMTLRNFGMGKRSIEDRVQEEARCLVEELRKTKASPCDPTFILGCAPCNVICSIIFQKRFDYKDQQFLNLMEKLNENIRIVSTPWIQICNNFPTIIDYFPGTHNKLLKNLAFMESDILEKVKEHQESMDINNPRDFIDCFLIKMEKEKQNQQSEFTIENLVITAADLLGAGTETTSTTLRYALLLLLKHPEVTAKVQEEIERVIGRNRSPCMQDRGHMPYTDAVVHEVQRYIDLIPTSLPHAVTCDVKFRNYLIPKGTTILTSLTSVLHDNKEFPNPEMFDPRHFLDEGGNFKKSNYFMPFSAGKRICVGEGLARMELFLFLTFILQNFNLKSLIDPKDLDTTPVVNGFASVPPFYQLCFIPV
Chain of Cytochrome P450 3A4 (Homo sapiens) (P08684 whole entry, looked up): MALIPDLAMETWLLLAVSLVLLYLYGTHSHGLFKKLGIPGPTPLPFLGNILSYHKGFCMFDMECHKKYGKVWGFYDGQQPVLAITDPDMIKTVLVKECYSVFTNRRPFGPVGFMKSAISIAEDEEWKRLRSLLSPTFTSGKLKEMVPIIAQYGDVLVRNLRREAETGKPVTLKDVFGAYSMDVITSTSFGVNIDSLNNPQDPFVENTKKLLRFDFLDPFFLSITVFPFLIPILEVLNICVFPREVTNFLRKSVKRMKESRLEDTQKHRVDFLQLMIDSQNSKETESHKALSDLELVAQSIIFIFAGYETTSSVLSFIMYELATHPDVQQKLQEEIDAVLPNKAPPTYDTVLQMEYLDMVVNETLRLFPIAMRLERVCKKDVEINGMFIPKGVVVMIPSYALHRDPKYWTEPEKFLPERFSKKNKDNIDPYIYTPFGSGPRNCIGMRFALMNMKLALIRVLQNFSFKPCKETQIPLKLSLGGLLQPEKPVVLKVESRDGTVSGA

Regarding `C=C(C)[C@H]1Cc2c(ccc3c2O[C@@H]2COc4cc(OC)c(OC)cc4[C@@H]2C3=O)O1`, the call in [1], in test [7], in [8], in test [9] and in test [11] was inactive. Moreover, the concentration at half-maximal activity (AC50) was 6.55 µM (active) in test [2]; 0.985 µM (active) in [3]; 1.07 µM (active) in test [4]; 12.9 µM (active) in [5]; 2.94 µM (active) in test [6]; 0.679 µM (active) in [10]. Also, the concentration at half-maximal activity (AC50) was 0.5 µM (active) in test [12]; 2.75 µM (active) in test [13]; 1.36 µM (active) in test [14]; 3.67 µM (active) in [15]; 0.591 µM (active) in [16]; 0.838 µM (active) in test [17].
On to `CCOP(=S)(OCC)Oc1ccc([N+](=O)[O-])cc1`, for which the compound was called inactive in test [1], in test [2], in test [4], in test [5], in [6] and in test [7]. Moreover, the result in [8], in test [9], in test [11], in [14], in test [15] and in test [17] was inactive. Besides, the AC50 in test [3] was 2.4 µM (active); in test [10] it was 15.1 µM (active); in test [12], 0.636 µM (active); in test [13] it was 9.2 µM (active); in test [16], 7.92 µM (active); in test [18], 8.92 µM (active).
With `CCC(CC)Nc1c([N+](=O)[O-])cc(C)c(C)c1[N+](=O)[O-]`, the compound was classed as inactive in [1], in [2], in [4], in test [6], in [7] and in test [8]. For the same compound, the call in test [9], in [10], in [11], in [14], in test [15] and in [17] was inactive. Also, the AC50 in test [3] is 50 µM (active); in test [12] it was 13.1 µM (active); in [13] it was 6.35 µM (active); in test [16], 64.7 µM (active); in [18], 25.4 µM (active).
On to `CNC(=O)Oc1cccc2c1OC(C)(C)O2`, for which the outcome in [1], in test [2], in [3], in [4], in test [5] and in [6] was inactive. Further, the compound was classed as inactive in [7], in [8], in [9], in [10], in test [11] and in [12]. The compound was classed as inactive in test [13], in [14], in test [15], in test [16], in [17] and in test [18].
